PubChem BioAssay (NCATS)
Results filed as inconclusive are left out. Activity calls are given as the source filed them. Calls come from the whole dose curve; as a rule, active = well fitted curve in the direction sought with a large enough effect; inconclusive = small, poorly fitted or top-dose-only effect, or another doubt; inactive = no such curve, though single readings can be large; an effect the other way counts as inactive or inconclusive.

Columns and labels:
MCC-13 = experiment: qHTS assay to identify novel small-molecules to repurpose for Merkel cell carcinoma treatment (AID 1296009); settings: MCC and control cell lines, CellTiter-Glo viability, 72 h; series mostly up to 46 µM; note: nearly all actives have a fitted effect of over 60% in size
Summary of the method: (§1)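 Viability readout: ATP luminescence (CellTiter-Glo) after 72 hr drug exposure at 37 degree celsius. Dose-response format was 8 points for NPC and 11 points for MIPE; data normalized to in-plate controls.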

MKL-1 = experiment: as above; settings: MCC and control cell lines, CellTiter-Glo viability, 72 h; series mostly up to 46 µM
Summary of the method: as §1

WaGa = experiment: as above; settings: MCC and control cell lines, CellTiter-Glo viability, 72 h; series mostly up to 46 µM
Summary of the method: as §1

MKL-2 = experiment: as above; settings: MCC and control cell lines, CellTiter-Glo viability, 72 h; series mostly up to 46 µM
Summary of the method: as §1

UISO = experiment: as above; settings: MCC and control cell lines, CellTiter-Glo viability, 72 h; series mostly up to 46 µM
Summary of the method: as §1

C33A = experiment: Primary qHTS to identify gynecologic anti-cancer compounds using libraries of approved drugs and bioactive compounds (AID 1345084); settings: Gynecologic cancer cell panel viability, ATPlite luminescence, 48 h; series mostly up to 57.5 µM; note: nearly all actives have a fitted effect of over 55% in size
Summary of the method: (§2)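 Cytotoxicity screen measuring ATP content by luciferase luminescence. Each compound is applied at five concentrations for 48 h at 37 C with 5% CO2.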

CASKI = experiment: as above; settings: Gynecologic cancer cell panel viability, ATPlite luminescence, 48 h; series mostly up to 57.5 µM
Summary of the method: as §2

Hek293T = experiment: as above; settings: Gynecologic cancer cell panel viability, ATPlite luminescence, 48 h, control line for the selectivity index; series mostly up to 57.5 µM
Summary of the method: as §2

JEG-3 = experiment: as above; settings: Gynecologic cancer cell panel viability, ATPlite luminescence, 48 h; series mostly up to 57.5 µM
Summary of the method: as §2

OV90 = experiment: as above; settings: Gynecologic cancer cell panel viability, ATPlite luminescence, 48 h; series mostly up to 57.5 µM
Summary of the method: as §2

Tov112D = experiment: as above; settings: Gynecologic cancer cell panel viability, ATPlite luminescence, 48 h; series mostly up to 57.5 µM
Summary of the method: as §2

MCC-26 = experiment: qHTS assay to identify novel small-molecules to repurpose for Merkel cell carcinoma treatment (AID 1296009); settings: MCC and control cell lines, CellTiter-Glo viability, 72 h; series mostly up to 46 µM; note: nearly all actives have a fitted effect of over 60% in size
Summary of the method: as §1

CAOV3 = experiment: Primary qHTS to identify gynecologic anti-cancer compounds using libraries of approved drugs and bioactive compounds (AID 1345084); settings: Gynecologic cancer cell panel viability, ATPlite luminescence, 48 h; series mostly up to 57.5 µM; note: nearly all actives have a fitted effect of over 55% in size
Summary of the method: as §2

Es-2 = experiment: as above; settings: Gynecologic cancer cell panel viability, ATPlite luminescence, 48 h; series mostly up to 57.5 µM
Summary of the method: as §2

HeLa = experiment: as above; settings: Gynecologic cancer cell panel viability, ATPlite luminescence, 48 h; series mostly up to 57.5 µM
Summary of the method: as §2

PA-1 = experiment: as above; settings: Gynecologic cancer cell panel viability, ATPlite luminescence, 48 h; series mostly up to 57.5 µM
Summary of the method: as §2

SKOV3 = experiment: as above; settings: Gynecologic cancer cell panel viability, ATPlite luminescence, 48 h; series mostly up to 57.5 µM
Summary of the method: as §2

Tov-21-G = experiment: as above; settings: Gynecologic cancer cell panel viability, ATPlite luminescence, 48 h; series mostly up to 57.5 µM
Summary of the method: as §2

Measured: Potency
Potency is the fitted concentration of half-maximal effect.

O=C(C=Cc1ccc(O)cc1)c1ccc(O)cc1O
inactive: MCC-13 | MKL-1 | WaGa

CN1CCc2c(n(Cc3ccc(C(=O)NO)cc3)c3ccccc23)C1
inactive: MCC-13 | UISO | C33A | CASKI | Hek293T | JEG-3 | OV90 | Tov112D
active: MKL-2 14.8 µM | WaGa 18.7 µM

CCN(CC)CCCCNc1nc2cc(Cl)c(Cl)cc2nc1-c1ccc(-c2cccs2)s1
active: MKL-1 23.5 µM | MKL-2 14.8 µM
inactive: MCC-26

COc1nccc(-c2c(-c3ccc(F)cc3)ncn2C2CCC(O)CC2)n1 (stereo not given)
not listed: WaGa | OV90 | MCC-26
inactive: all other assays above

O=S(=O)(NCCNCC=Cc1ccc(Br)cc1)c1cccc2cnccc12
active: MKL-1 20.9 µM | MKL-2 5.26 µM | WaGa 14.8 µM
inactive: MCC-26

CN[C@@H]1CN(c2ccc3c(=O)c(C(=O)O)cn(-c4nccs4)c3n2)C[C@@H]1OC
active: MKL-1 1.82 µM | MKL-2 3.23 µM | WaGa 1.15 µM
inactive: MCC-26

CN1N=C(N)c2cn([C@@H]3O[C@H](COP(=O)(O)O)[C@@H](O)[C@@H]3O)c3ncnc1c23
active: MKL-1 5.9 µM | MKL-2 5.9 µM | UISO 469 nM | WaGa 0.0372 µM
inactive: MCC-26

COc1ccc2nc3cc(Cl)ccc3c(Nc3cc(CN4CCCC4)c(O)c(CN4CCCC4)c3)c2n1
active: WaGa 18.7 µM
inactive: MCC-13 | UISO

CCCCCCOC(=O)N=C(N)c1ccc(NCc2nc3cc(C(=O)N(CCC(=O)OCC)c4ccccn4)ccc3n2C)cc1
inactive: MCC-13 | MKL-2 | UISO | WaGa

OC(c1cc(C(F)(F)F)nc2c(C(F)(F)F)cccc12)C1CCCCN1 (stereo not given)
inactive: MCC-13 | MKL-1 | UISO | WaGa

NCc1c[nH]c(=S)n1[C@H]1CCc2c(F)cc(F)cc2C1
active: MKL-2 20.9 µM
inactive: MCC-13

CC1=C(C(=O)Nc2cc3cn[nH]c3cc2F)C(c2ccc(C(F)(F)F)cc2)CC(=O)N1 (stereo not given)
not listed: MCC-13 | WaGa | CAOV3
inactive: all other assays above

Cc1ccc(C(=O)N(CCCN)[C@@H](c2oc3cc(Cl)ccc3c(=O)c2Cc2ccccc2)C(C)C)cc1
inactive: MKL-1 | WaGa
active: MCC-13 8.3 nM | MKL-2 8.33 µM

C[C@@H]1CCO[C@H]2Cn3cc(C(=O)NCc4ccc(F)cc4F)c(=O)c(O)c3C(=O)N12
inactive: MCC-13 | UISO | JEG-3
active: Tov-21-G 25.1 µM

CSc1cccc(Nc2ncc3cc(-c4c(Cl)cccc4Cl)c(=O)n(C)c3n2)c1
inactive: MCC-13 | MKL-1 | MKL-2 | WaGa

Cc1ccc(NC(=O)c2cccc(N(C)C)c2)cc1NC(=O)c1ccc(O)cc1
active: MKL-1 8.33 µM | MKL-2 2.96 µM | WaGa 8.33 µM
inactive: MCC-13

CC(C)Oc1cc(Nc2nc(N[C@@H](C)c3ccc(F)cn3)ncc2Cl)[nH]n1
inactive: MKL-1 | MKL-2
active: MCC-26 14.8 µM

O=C(O)c1ccc(O)c2ncc(N3CCOCC3)cc12
inactive: MCC-13
active: MKL-1 16.6 µM | MKL-2 14.8 µM | WaGa 23.5 µM

Cc1ccc(C(=O)N(CCCN)[C@@H](c2nc3cc(Cl)ccc3c(=O)n2Cc2ccccc2)C(C)C)cc1
inactive: UISO
active: MCC-13 29.6 nM

c1cc(OCCN2CCCCC2)cc(-c2n[nH]c3ccc(-c4ncn[nH]4)cc23)c1
active: WaGa 18.7 µM
not listed: MKL-2 | UISO | MCC-26 | CAOV3 | SKOV3
inactive: all other assays above
